Data as given in ChEMBL document CHEMBL3988442, “University of Dundee, Small-Polar-MMV Screening Library” (2021).
For some of these results: Results with a measured potency or affinity are listed apart.

Legend:
Parameters in all cases: scale not given: direction of the effect not stated beside the values
[1] = target: Protein translocase subunit SecA (Escherichia coli (strain K12)) (UniProt P10408); experiment: Assay to Identify E. coli SecA ATPase Inhibitors; format: functional; details: 30 µM
[2] = target: T1, Ubiquitin-activating enzyme e1, putative (Leishmania donovani (strain BPK282A1)) (UniProt E9BSI1); experiment: Leishmania donovani Ubiquitin Activating Enzyme (LdE1); format: functional; details: 30 µM
T1 sequence (whole entry): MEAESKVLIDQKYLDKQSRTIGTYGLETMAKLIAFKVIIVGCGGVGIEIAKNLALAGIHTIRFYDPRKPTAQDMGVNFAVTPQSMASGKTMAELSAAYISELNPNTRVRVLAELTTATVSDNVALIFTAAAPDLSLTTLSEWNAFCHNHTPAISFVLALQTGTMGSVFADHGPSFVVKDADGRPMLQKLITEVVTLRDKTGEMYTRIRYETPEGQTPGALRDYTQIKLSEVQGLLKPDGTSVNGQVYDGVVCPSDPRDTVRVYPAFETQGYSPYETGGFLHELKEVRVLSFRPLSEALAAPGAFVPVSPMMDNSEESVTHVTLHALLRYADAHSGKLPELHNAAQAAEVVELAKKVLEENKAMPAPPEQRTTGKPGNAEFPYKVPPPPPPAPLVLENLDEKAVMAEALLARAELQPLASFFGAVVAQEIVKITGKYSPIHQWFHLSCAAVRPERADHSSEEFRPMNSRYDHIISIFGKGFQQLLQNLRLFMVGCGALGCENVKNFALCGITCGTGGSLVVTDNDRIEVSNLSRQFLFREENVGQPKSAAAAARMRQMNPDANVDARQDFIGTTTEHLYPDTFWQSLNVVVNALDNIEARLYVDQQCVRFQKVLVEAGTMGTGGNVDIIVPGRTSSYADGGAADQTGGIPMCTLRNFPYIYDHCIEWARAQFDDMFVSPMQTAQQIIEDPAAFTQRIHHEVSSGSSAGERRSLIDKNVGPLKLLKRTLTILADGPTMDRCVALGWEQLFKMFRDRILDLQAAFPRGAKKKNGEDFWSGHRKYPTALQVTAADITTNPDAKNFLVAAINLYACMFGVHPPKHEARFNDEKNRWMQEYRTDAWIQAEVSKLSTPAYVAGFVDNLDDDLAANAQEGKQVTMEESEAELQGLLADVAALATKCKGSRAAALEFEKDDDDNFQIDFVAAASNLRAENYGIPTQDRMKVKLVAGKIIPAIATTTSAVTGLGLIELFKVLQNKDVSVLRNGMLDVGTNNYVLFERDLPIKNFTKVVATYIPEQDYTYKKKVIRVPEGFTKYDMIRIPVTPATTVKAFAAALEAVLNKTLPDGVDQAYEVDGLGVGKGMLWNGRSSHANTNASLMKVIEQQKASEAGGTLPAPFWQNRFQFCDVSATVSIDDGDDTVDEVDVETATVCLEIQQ

[3] = target: AMP-activated protein kinase, AMPK (Homo sapiens) (UniProt P54646+O43741+P54619+Q9UGJ0+Q9Y478+Q13131+Q9UGI9); experiment: AMP-dependent Kinase enzyme assay. An in vitro enzyme assay that detects ADP turnover that is directly proportional to AMPK activity. This uses naive AMPK that is activated during the assay with MK-8722; format: functional; details: 30 µM
[4] = target: Sialic acid-binding Ig-like lectin 9 (Homo sapiens) (UniProt Q9Y336); experiment: Hs-Siglec9 ALPHAscreen SOP 20170721; details: 10 µM
Trypanosoma cruzi = experiment: Trypanosoma cruzi phosphomannomutase and mannose-1-phosphate guanylyltransferase assay; format: functional; details: 10 µM
[5] = target: T2, Arginase-2, mitochondrial (Homo sapiens) (UniProt P78540); experiment: in vitro enzyme assay to detect the production of urea directly proportional to the activity of Arginase II; format: functional; details: 33.3 µM; note: in the data most compounds retested in dose-response had high values
T2 sequence (whole entry): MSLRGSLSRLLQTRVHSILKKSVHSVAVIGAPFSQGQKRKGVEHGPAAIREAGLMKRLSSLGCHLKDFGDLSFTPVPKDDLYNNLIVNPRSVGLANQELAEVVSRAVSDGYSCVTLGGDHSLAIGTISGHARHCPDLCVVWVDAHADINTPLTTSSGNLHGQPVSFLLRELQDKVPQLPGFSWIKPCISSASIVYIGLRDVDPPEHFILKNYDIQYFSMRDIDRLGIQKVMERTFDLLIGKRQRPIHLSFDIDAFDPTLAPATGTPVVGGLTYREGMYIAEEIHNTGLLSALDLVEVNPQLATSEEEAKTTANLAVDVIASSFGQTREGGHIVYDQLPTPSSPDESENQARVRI

[6] = target: T3, Proteasome subunit beta (Trypanosoma cruzi) (UniProt O96673); experiment: Trypanosoma cruzi proteasome chymotrypsin-like activity (TcProtChymo) assay.; note: in the data most compounds retested in dose-response had high values; format: functional; details: 9.37 µM
T3 sequence (whole entry): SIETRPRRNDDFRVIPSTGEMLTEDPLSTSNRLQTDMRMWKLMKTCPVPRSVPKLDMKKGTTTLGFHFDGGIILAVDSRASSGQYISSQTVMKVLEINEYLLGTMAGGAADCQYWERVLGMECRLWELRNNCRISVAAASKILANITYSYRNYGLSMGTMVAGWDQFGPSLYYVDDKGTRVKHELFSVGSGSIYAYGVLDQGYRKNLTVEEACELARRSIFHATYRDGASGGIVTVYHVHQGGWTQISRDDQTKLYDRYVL

Homo sapiens = organism: Homo sapiens; experiment: To identify inhibition of the IFN signalling (Jak-Stat) pathway via expression of an eGFP reporter gene under the control of an IFN-stimulated response element (ISRE) containing MxA promoter.; format: functional; details: 30 µM
[7] = target: T4, Tyrosyl-tRNA synthetase, putative (Trypanosoma cruzi (strain CL Brener)) (UniProt Q4DSP6); experiment: Trypanosoma cruzi tyrosyl tRNA synthetase (TcYRS) _High Tyrosine SOP; format: functional; details: 30 µM; note: in the data most compounds retested in dose-response had high values
T4 sequence (whole entry): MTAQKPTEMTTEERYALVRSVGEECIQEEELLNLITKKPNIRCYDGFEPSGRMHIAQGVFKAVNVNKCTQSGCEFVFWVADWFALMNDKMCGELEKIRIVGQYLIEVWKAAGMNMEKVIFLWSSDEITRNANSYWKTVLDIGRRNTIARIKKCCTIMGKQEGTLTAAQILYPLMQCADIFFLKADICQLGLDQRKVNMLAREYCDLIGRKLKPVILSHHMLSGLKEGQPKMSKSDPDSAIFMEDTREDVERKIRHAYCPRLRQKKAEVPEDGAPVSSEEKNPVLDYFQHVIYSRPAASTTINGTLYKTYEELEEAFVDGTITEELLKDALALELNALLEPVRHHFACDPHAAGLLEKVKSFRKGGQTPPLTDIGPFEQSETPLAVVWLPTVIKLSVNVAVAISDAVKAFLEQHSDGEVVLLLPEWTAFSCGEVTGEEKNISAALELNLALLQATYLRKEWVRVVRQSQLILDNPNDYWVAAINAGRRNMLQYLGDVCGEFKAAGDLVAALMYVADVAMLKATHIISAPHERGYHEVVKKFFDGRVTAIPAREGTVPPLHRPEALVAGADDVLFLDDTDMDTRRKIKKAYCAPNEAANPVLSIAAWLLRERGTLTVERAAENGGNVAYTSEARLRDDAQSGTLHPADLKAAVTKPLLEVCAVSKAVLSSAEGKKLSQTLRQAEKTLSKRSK

[8] = target: T4, Tyrosyl-tRNA synthetase, putative (Trypanosoma cruzi (strain CL Brener)); experiment: Trypanosoma cruzi tyrosyl tRNA synthetase (TcYRS) SOP; format: functional; details: 30 µM
[9] = target: Chromo domain-containing protein 1 (Saccharomyces cerevisiae (strain ATCC 204508 / S288c) (Baker's yeast)) (UniProt P32657); experiment: ScCHD-1 Enzyme Inhibition Assay; format: functional; details: 30 µM; note: in the data most compounds retested in dose-response had high values
Sequence of Chromo domain-containing protein 1 (Saccharomyces cerevisiae (strain ATCC 204508 / S288c) (Baker's yeast)) (P32657 whole entry, the tested form may be a part): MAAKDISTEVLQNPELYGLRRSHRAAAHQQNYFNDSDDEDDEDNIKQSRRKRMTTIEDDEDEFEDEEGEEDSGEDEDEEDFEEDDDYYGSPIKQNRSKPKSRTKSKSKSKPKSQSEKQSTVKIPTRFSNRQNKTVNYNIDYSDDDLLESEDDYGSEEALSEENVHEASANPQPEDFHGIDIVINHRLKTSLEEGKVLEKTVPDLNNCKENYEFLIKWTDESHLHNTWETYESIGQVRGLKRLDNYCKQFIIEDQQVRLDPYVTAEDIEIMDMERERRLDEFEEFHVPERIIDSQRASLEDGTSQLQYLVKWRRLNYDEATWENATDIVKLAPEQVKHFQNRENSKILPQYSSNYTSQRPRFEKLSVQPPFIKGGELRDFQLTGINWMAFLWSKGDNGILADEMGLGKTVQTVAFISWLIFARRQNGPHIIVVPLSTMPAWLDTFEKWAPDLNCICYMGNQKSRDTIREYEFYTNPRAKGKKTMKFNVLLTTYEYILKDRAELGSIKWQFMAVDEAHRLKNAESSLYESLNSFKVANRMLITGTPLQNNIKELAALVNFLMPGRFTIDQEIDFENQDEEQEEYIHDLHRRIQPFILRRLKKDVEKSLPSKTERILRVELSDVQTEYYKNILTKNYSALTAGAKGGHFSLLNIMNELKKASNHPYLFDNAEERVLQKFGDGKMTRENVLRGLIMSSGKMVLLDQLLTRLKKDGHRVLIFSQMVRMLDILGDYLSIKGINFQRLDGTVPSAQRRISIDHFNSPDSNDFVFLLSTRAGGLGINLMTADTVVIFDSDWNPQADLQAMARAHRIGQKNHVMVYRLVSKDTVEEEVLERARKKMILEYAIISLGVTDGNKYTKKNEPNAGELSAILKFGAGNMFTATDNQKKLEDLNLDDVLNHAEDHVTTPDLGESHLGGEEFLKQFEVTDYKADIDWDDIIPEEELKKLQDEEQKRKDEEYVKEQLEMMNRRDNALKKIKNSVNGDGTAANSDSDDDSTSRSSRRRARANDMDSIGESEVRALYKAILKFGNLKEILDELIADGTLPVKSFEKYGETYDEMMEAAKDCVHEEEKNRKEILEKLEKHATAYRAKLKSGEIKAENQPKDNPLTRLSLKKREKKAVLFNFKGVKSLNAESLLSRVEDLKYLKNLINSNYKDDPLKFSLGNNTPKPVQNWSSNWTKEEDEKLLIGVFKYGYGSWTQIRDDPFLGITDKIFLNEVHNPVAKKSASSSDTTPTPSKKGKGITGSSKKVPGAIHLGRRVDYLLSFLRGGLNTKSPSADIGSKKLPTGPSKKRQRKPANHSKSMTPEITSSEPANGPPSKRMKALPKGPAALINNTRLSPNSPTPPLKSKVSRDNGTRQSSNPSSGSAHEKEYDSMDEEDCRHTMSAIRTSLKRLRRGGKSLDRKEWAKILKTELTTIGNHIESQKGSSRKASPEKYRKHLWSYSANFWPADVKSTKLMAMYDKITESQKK

Sequence of Protein translocase subunit SecA (Escherichia coli (strain K12)) (P10408 whole entry): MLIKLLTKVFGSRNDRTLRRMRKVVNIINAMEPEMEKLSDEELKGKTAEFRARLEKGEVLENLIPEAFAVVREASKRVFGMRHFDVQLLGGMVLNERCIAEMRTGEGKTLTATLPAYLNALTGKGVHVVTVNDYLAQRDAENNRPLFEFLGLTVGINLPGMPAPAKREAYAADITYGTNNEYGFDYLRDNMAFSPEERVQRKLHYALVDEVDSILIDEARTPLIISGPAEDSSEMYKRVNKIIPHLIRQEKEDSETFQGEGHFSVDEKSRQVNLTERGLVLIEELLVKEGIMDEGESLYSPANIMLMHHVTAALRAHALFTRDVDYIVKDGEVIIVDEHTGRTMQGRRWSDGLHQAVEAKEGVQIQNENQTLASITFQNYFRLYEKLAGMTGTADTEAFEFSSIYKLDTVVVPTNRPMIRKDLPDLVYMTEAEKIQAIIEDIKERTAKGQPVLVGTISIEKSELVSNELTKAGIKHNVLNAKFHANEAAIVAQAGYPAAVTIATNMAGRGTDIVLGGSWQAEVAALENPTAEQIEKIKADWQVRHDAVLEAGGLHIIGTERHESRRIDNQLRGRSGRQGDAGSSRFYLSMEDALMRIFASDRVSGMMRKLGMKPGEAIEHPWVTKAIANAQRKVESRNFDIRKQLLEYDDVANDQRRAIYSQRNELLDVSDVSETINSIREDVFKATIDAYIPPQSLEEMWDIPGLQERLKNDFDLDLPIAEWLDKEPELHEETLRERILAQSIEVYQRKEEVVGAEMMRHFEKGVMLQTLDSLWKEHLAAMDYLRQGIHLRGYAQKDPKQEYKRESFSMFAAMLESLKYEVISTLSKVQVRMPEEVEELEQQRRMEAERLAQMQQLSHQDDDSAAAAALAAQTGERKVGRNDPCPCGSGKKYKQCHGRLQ
Sequence of Sialic acid-binding Ig-like lectin 9 (Homo sapiens) (Q9Y336 whole entry): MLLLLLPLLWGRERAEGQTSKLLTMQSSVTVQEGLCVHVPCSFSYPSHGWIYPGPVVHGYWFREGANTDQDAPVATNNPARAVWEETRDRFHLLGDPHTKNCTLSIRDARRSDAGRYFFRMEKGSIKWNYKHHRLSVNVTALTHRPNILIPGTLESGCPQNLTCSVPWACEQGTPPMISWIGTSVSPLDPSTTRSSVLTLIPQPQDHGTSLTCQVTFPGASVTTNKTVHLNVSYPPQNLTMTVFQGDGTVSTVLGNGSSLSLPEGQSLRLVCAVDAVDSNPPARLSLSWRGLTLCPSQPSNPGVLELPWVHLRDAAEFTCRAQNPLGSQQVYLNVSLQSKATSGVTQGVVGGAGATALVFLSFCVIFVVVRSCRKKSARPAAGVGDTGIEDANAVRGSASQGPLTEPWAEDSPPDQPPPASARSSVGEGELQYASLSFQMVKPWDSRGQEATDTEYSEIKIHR

Row | SMILES | Percent Effect [1] [%] | Percent Effect [2] [%] | Percent Effect [3] [%] | Percent Effect [4] [%] | Percent Effect (Trypanosoma cruzi) [%] | Percent Effect [5] [%] | Percent Effect [6] [%] | Percent Effect (Homo sapiens) [%] | Percent Effect [7] [%] | Percent Effect [8] [%] | Percent Effect [9] [%]
1 | Cc1nnc(N2CCOC(Cn3cccn3)C2)c(C#N)c1C (stereo not given) | -1.71 | -5.26 | -36.6 | 1.01 | 2.26 | 4.21 | -0.334 | -3.56 | 2.45 | 0 | -0.172
2 | Cc1nn2c(N3CCC(O)C3)cc(-c3ccccc3)nc2c1C (stereo not given) | -2.08 | 16.4 | -7.6 | 7.31 | 2.58 | -1.6 | 12.6 | -0.188 | 7.29 | -82.7 | -3.57
3 | Cc1cc(N2CCN(C(=O)c3cc(Cl)c[nH]3)CC2)nc(N)n1 | 0.0114 | 8.22 | -3.11 | 13.8 | 5.36 | -2.4 | 15.3 | 17.5 | 10.4 | 13.6 | -0.523
4 | CO[C@@H]1CC[C@H]2[C@H]1OCCN2C(=O)c1ccc(C)o1 | 2.4 | 10.4 | 173 | -12.1 | -7.2 | -11 | 14.1 | 22.1 | -3.17 | -1.28 | -14
5 | Cn1nnc2c1C(COCc1ccccn1)CN(C(=O)c1cccs1)C2 (stereo not given) | 3.29 | 16.4 | -9.82 | 5.59 | 1.59 | -7.19 | 13.6 | 36.4 | 6.25 | 23.5 | -1.99
6 | Cc1cccc(NC(=O)Cn2ncc(SCC(N)=O)c(Cl)c2=O)c1C | -3.9 | 5.48 | 4.95 | -15.5 | -4.31 | 3.18 | 22.5 | 17.6 | 5.38 | 5 | 79.5
7 | Cc1cc(NC(=O)CN2CCn3c(nnc3C3CC3)C2)n(C)n1 | -3.7 | -5.26 | 11.5 | -1.43 | -4.7 | 0 | 4.84 | 21.3 | -0.49 | 0 | 3.45
8 | Cc1noc2ncc(C(=O)N3CCCC3c3cnn(C)c3)cc12 (stereo not given) | -1.99 | 2.53 | -1.98 | -2 | -2.17 | -3.42 | 3.52 | 12 | -3.45 | -1.27 | -2.49
9 | Fc1cccc(-n2ccc(CN3CCCCC3Cn3cncn3)n2)c1 (stereo not given) | -3.79 | -7.59 | 0.842 | 2.62 | -2.74 | -1.14 | -2.21 | 17 | -2.46 | -8.86 | 2.75
10 | CCc1ncc2c(n1)CN(CC(=O)NCCOc1ccccc1)CC2 | -4.72 | 7.89 | -23.5 | -1.72 | 1.21 | -1.44 | -5.84 | -22.3 | 11.3 | 6.17 | 1.38
11 | O=C(Cc1ccsc1)N1C[C@@H]2CN(Cc3ccoc3)CCO[C@@H]2C1 | -1.51 | 0 | 4.82 | 8.18 | 1.86 | 0.955 | 14.6 | -8.8 | 0 | 7.69 | 11.3
12 | OC(CN1CCN(c2ncccn2)CC1)c1cccc(F)c1 (stereo not given) | -2.83 | 13.5 | -5.06 | 19.1 | 4.99 | 16.6 | 2.49 | 20.5 | 6.45 | 16.1 | -5.42
13 | N#CCSCCCN1CCCN(C(=O)c2ccccc2)CC1 | -1.53 | -5.48 | 0.11 | 1.74 | -4.17 | 3.19 | 1.63 | 14.4 | 1.04 | 3.7 | 6.49
14 | Cc1ncsc1C(=O)NC1CCN(CC(=O)NCc2ccccc2)CC1 | -3.36 | 13.2 | 0.646 | 1.72 | 2.71 | -1.8 | 7.02 | -2.18 | 9.36 | 16.1 | -2.75
15 | CCc1cnc(CN(C(C)=O)C2CCN(CCc3cccs3)C2)o1 (stereo not given) | -3.22 | 13.2 | 0.738 | -12.5 | -4.95 | 2.16 | 21.6 | 4.61 | 7.39 | 6.17 | -8.12
16 | CC(=O)Nc1nc(C(=O)NCc2ccc(N3CCCCCC3)nc2)cs1 | -1.32 | 24.1 | 5.19 | -5.11 | -1.13 | -4.09 | 20.6 | 29.2 | 4.17 | 22.8 | -18.9
17 | Cn1ncc2c(NCCC34CCCN3CCC4)nc(C3CCCC3)nc21 | -5.81 | 5.48 | 0.214 | 3.33 | 0.979 | 4.09 | 5.68 | -18.5 | 6.45 | 12.5 | -5.71
18 | COc1ccccc1CC(=O)NCc1c(C)nc2cc(=O)[nH]n2c1C | -2.98 | 0 | -13.8 | 9.27 | 3.01 | 1.53 | 8.02 | 7.43 | 4.41 | 7.32 | -7.8
19 | CCOc1cc(C)nc(N2CCN(Cc3nccn3C)CC2)n1 | 0.029 | 4.17 | -6.46 | 13.8 | 0.875 | 12.4 | 11.2 | 4.49 | 5.26 | 7.69 | -4.66
20 | CS(=O)(=O)NCc1nnc2n1CCN(CC1CC1)C2 | -5.86 | 8.11 | 5.91 | -4.89 | -0.293 | -2.23 | 18.6 | -21.1 | 5.41 | 12.8 | -2.16
